# Experimental data reported in PubChem BioAssay AID1063 (University of Pittsburgh Molecular Library Screening Center, 2008).
# About 18,000 (9%) of roughly 200,000 compounds were called active. Rule as the data show it: active = inhibition above about 50%; inactive = the rest. Many of the other results were omitted from the sample, so actives are more common in it than they were.
# Assay: antileishmanial activity against promastigotes – primary screen (AID 1063);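 also: promastigotes grown with compound for 44 hours at 28 °C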
# Settings: Leishmania major promastigotes, resazurin fluorescence viability; at 10 µM; hits give high values
row,Structure (SMILES),inhibition
1,O=C(NCc1ccccc1Cl)C1CCN(S(=O)(=O)N2CCOCC2)CC1,-5.43% (inactive)
2,Cc1ccc(-c2cn3cc([N+](=O)[O-])ccc3n2)cc1,6.77% (inactive)
3,COC(=O)Cc1ccc(Oc2ncc(C(F)(F)F)cc2Cl)cc1,-7.25% (inactive)
4,Cc1nnc(CN(C)Cc2cn[nH]c2-c2ccc(-c3ccccc3)cc2)o1,26.1% (inactive)
5,CCOC(=O)CSc1nnc(NC(=O)c2cccc(S(=O)(=O)N3CCCC3)c2)s1,-6.49% (inactive)
6,COc1cccc(NC(=O)NCc2ccc(F)cc2)c1,2.02% (inactive)
7,CC1CCCC(C)N1CCCNC(=O)c1cc2c(=O)n(C)c3ccccc3c2n1C (stereo not drawn),8.51% (inactive)
8,Cc1cc(O)c(NC(=O)c2ccc(C)c([N+](=O)[O-])c2)cc1C,1.25% (inactive)
9,O=[N+]([O-])c1ccccc1NCc1ccccc1Cl,12.2% (inactive)
10,O=C(COC(=O)c1cnc(Cl)c(Cl)c1)NCc1ccco1,-5.74% (inactive)
11,Cc1noc(/C=C/c2ccco2)c1S(=O)(=O)N1CCC(C(=O)Nc2ccc(Cl)cn2)CC1,74.5% (active)
12,CCOc1cc(N2CCOCC2)c(OCC)cc1NC(=O)COc1cccc2cccnc12,100% (active)
13,COCCCNCCOCCOc1ccc(Cl)cc1Br,91.2% (active)
14,NNC(=O)C1CC(O)CN1S(=O)(=O)c1ccc(Cl)cc1 (stereo not drawn),4% (inactive)
15,CCOc1ccccc1NC(=O)Nc1cc(OC)ccc1OC,-3.92% (inactive)
16,CCCCNCc1ccc(SC)cc1,76.3% (active)
17,CCCCn1nc(C(=O)OCC(=O)Nc2sccc2C(N)=O)c2ccccc2c1=O,-6.96% (inactive)
18,COc1ccc(OCCCON2C(=O)c3ccccc3C2=O)cc1,-2.83% (inactive)
19,CCOc1ccc(C(=O)Nc2nccs2)cc1[N+](=O)[O-],48.5% (inactive)
20,Cc1cccc(NC(=S)NCCc2ccc(F)cc2)c1C,28.5% (inactive)
21,Cc1c(NC(=O)CSc2nnnn2-c2ccc(C(=O)O)cc2)c(=O)n(-c2ccccc2)n1C,-3% (inactive)
22,CCC(=O)NCCc1nc2ccccc2n1CC,-0.68% (inactive)
23,CCCCn1nc(C(=O)Nc2ccc(S(=O)(=O)Nc3ncccn3)cc2)c2ccccc2c1=O,-10.7% (inactive)
24,COCCCNC(=S)NCCNc1nc2cc(C)c(C)cc2cc1C#N,19.8% (inactive)
25,CN(C)c1nnnn1-c1ccc(Cl)cc1,2.19% (inactive)

row,Structure (SMILES),inhibition
1,CCC1SC(CC)C(=O)N(CC(=O)NC2CCCCC2)C1=O (stereo not drawn),-5.41% (inactive)
2,CC1CCCN(CCOCCOc2ccccc2-c2ccccc2)C1 (stereo not drawn),98.6% (active)
3,Cc1ccc(S(=O)(=O)N2CCC(N3CCCCCC3)CC2)cc1,95.3% (active)
4,Cc1c(C(=O)N2CCOCC2)[nH]c2ccc(OCc3ccccc3)cc12,88.8% (active)
5,COCCNC(=O)c1ccccc1NS(=O)(=O)c1ccc(C)c([N+](=O)[O-])c1,54.5% (active)
6,COC(=O)C1=C(C)N(c2ccc(C)cc2)/C(=C/c2ccc(O)cc2)C1=O,97.8% (active)
7,COc1cc(CNc2ncn[nH]2)ccc1OCc1ccccc1C,-5.58% (inactive)
8,Cc1cc(Br)ccc1NC(=O)C1CCCO1 (stereo not drawn),-3.76% (inactive)
9,CCC(CC)NC(=O)/C=C/c1cccc([N+](=O)[O-])c1,44.7% (inactive)
10,O=C(O)/C=C\C(=O)Nc1ccc(OCc2ccccc2)cc1,-4.77% (inactive)
11,Cc1ccccc1C(OCC(O)CN1CCCCC1CCO)c1ccccc1 (stereo not drawn),99.7% (active)
12,Cc1ccc(NC(=S)NCCN2CCOCC2)cc1,2.32% (inactive)
13,CCOC(=O)c1cccc(NC(=O)CCOc2ccccc2)c1,9.18% (inactive)
14,Cc1cnc(C(=O)OCC(=O)NCCCc2ccccc2)cn1,-4.28% (inactive)
15,CCOC(=O)c1ccc(N/C(=N/S(=O)(=O)c2ccccc2)c2ccccc2)cc1,61.3% (active)
16,O=C(CNC(=O)c1cc(=O)[nH]c2ccccc12)Nc1ccc(F)c(F)c1,2% (inactive)
17,COc1ccc(NC(=S)Nc2ccccc2Cl)cn1,6.52% (inactive)
18,O=C(CCN1C(=O)c2ccccc2C1=O)NCCCn1ccnc1,-10.1% (inactive)
19,CCN(CC)CCN(C(=O)c1cccc([N+](=O)[O-])c1)c1nc2ccc(OC)cc2s1,1.41% (inactive)
20,O=C(c1ccc(-c2ccccc2)cc1)C1CCCN(C(=O)c2cncs2)C1 (stereo not drawn),58.5% (active)
21,Cc1ccc(NCc2n[nH]c(=S)n2-c2ccccc2)cc1Cl,-7.27% (inactive)
22,N/C(=N/O)c1cccn1Cc1ccccc1[N+](=O)[O-],-1.66% (inactive)
23,COc1ccc(N(CC(=O)NC2CCCC2)C(=O)CS(=O)CC(=O)Nc2ccc3c(c2)OCO3)cc1 (stereo not drawn),-10.1% (inactive)
24,Cc1ccc(CNC(=O)CCNS(=O)(=O)c2ccc(Br)s2)cc1,-6.86% (inactive)
25,Cc1ccc(/C([O-])=C(/C(=S)NCc2ccco2)[n+]2ccccc2)cc1[N+](=O)[O-],-2.58% (inactive)

row,Structure (SMILES),inhibition
1,COC(=O)Cc1csc(/N=C/c2c(O)n(-c3cccc(C(F)(F)F)c3)c(=O)c3ccccc23)n1,-6.16% (inactive)
2,OC(COc1ccc2ccccc2c1)Cn1cncn1 (stereo not drawn),-2.08% (inactive)
3,Cc1ccc(Cc2nc(-c3cccc(C)c3)no2)cc1,-3.66% (inactive)
4,COc1cc2c(C(=O)N3CCN(C)CC3)c(CSc3ccccc3)n(C)c2cc1Br,50.6% (active)
5,Fc1cc(Br)ccc1NC(=S)Nc1cccnc1,5.1% (inactive)
6,Cc1c(NC(=O)CSc2cccc3cccnc23)c(=O)n(-c2ccccc2)n1C,44.5% (inactive)
7,Cc1c(Br)ccc(NC(=O)COc2ccccc2C(N)=O)c1C,2.06% (inactive)
8,CCOC(=O)N1CCN(C(=O)CSc2nc(C)nc3c2c(=O)n(C)c(=O)n3C)CC1,8.12% (inactive)
9,CN(C)c1ccc2c(=O)[nH][nH]c(=O)c2c1,-5.2% (inactive)
10,CCCNC(=S)N1CCCC(c2nc3ccccc3[nH]2)C1 (stereo not drawn),7.49% (inactive)
11,Cc1cccc(NC(=S)N2CCC(c3nc4ccccc4s3)CC2)c1,-0.22% (inactive)
12,Cc1cccc(C)c1NC(=O)CSc1ccc([N+](=O)[O-])cn1,-1.31% (inactive)
13,CCC(C(=O)Nc1ccc2c(c1)OCCO2)c1ccccc1 (stereo not drawn),4.21% (inactive)
14,S=c1ccc2ccccc2[nH]1,-8.39% (inactive)
15,CC(C)(C)C(=O)Nc1ccc(C(=O)N/N=C/c2ccccc2OC(=O)c2ccc(Cl)cc2Cl)cc1,40.8% (inactive)
16,Cc1cc(C)cc(NC(=O)CSc2ccccc2)c1,1.71% (inactive)
17,Cc1ccc2c(c1)C1CN(C)CCC1N2C(=S)Nc1ccc(OC(F)F)cc1 (stereo not drawn),34.5% (inactive)
18,NC(=O)COc1ccc(NC(=O)c2ccccc2-c2ccccc2)cc1,10.2% (inactive)
19,COc1ccc(CCNC(=O)Cn2c(=O)n(CC3CCCO3)c(=O)c3ccccc32)cc1OC (stereo not drawn),-4.82% (inactive)
20,Cc1ccc(NC(=O)Nc2nnc(-c3ccncc3)s2)cc1,12.8% (inactive)
21,C=CCn1cc(C(=O)NCc2ccc(Cl)cc2)c(=O)c2cc(S(=O)(=O)N(CC)CC)ccc21,13.9% (inactive)
22,CCn1c(-c2cccnc2Cl)nc2cc(C)c(C)cc21,10% (inactive)
23,CNC(=O)COc1ccc(S(=O)(=O)Nc2ccccc2)cc1,-0.21% (inactive)
24,Cc1nc(N2CCOCC2)c2c(C)c(C(=O)Nc3ccc(C(F)(F)F)cc3)sc2n1,58.7% (active)
25,CC/C(Cc1ccccc1)=N/NC(=O)CCn1nnc2ccccc21,-2.64% (inactive)

row,Structure (SMILES),inhibition
1,Cc1ccc(-c2csc(SCC(=O)Nc3cc(C)on3)n2)cc1,-6.88% (inactive)
2,CC1=C(C)C(=O)OC(C(C)C2CCC3C4CC=C5CC(OC6OC(COC7OC(CO)C(O)C(O)C7O)C(O)C(O)C6O)CC(O)C5(C)C4CCC23C)C1 (stereo not drawn),-11.1% (inactive)
3,CCN(CC)P(=O)(Nc1ccc(SC(F)F)cc1)c1ccc(N(C)C)cc1NC(=O)c1ccco1 (stereo not drawn),85.2% (active)
4,O=C(N1CCCC1)C12CC3CC(C1)CC(C(=O)N1CCCC1)(C3)C2,-2.33% (inactive)
5,CCc1cccc(NC(=O)CCNS(=O)(=O)c2cccc3nonc23)c1,-7.76% (inactive)
6,COc1ccccc1NC(=O)COc1ccc(C(=O)OCC(=O)N(C(C)C)C(C)C)cc1OC,-1.06% (inactive)
7,COc1cc(CC(=O)N/N=C/c2ccccc2)c([N+](=O)[O-])cc1OC,-0.35% (inactive)
8,CCC(C)CN1CCC(CO)(Cc2ccccc2Cl)CC1 (stereo not drawn),82.2% (active)
9,CCOC(=O)c1csc(NC(=O)c2ccc(S(=O)(=O)N3CCCC3)cc2)n1,0.83% (inactive)
10,CCOC(=O)NC(=O)/C(C#N)=C\c1ccccc1,-7% (inactive)
11,COc1ccc(NC(=O)CN(C)CC(=O)Nc2cccc(C(F)(F)F)c2)cc1,6.17% (inactive)
12,C=CS(=O)c1sc(Cl)c(N2CCOCC2)c1[N+](=O)[O-] (stereo not drawn),20.9% (inactive)
13,Cc1ccnc(NC(=O)c2ccc(NC(=O)c3ccco3)cc2)c1,-2.95% (inactive)
14,CC(=O)NC1C(Oc2ccc(C)cc2)OC2COC(c3ccco3)OC2C1O (stereo not drawn),54.2% (active)
15,CC1CC(C)(C)NC(=S)N1CCC(=O)N1CCN(Cc2ccccc2)CC1 (stereo not drawn),0.54% (inactive)
16,COc1ccccc1Cn1c(C)nnc1-c1cnn(C)c1N,0.00407% (inactive)
17,Cc1ccc(NC(=O)CN2CCCCC2)c2c1CC(C)(C)O2,3.82% (inactive)
18,Cc1cccc(/C=N/NC(=O)CNc2cccc3ccccc23)n1,1.6% (inactive)
19,COc1ccc(C(=O)NC(=S)NNC(=O)c2c(-c3ccccc3)noc2C)cc1,-0.99% (inactive)
20,CCOc1ccc(-n2c(O)c(/C=N/Nc3nc(C)cc(C)n3)c3ccccc3c2=O)cc1,14% (inactive)
21,CCN(CC)c1ccc2cc(C(=O)O)c(=O)oc2c1,22.2% (inactive)
22,Cn1cc([N+](=O)[O-])c(C(=O)Nc2cnn(Cc3ccc(F)cc3)c2)n1,98.6% (active)
23,COC(=O)CSc1ccc2nnc(CCNS(=O)(=O)c3ccc(C)cc3)n2n1,2.97% (inactive)
